From the supplement of paper PMC11732987, “Enantioselective OTUD7B fragment discovery through chemoproteomics screening and high-throughput optimisation” (Communications Chemistry, 2025)

Legend:
Experiment in all cases: log2 ratio of Biotin-Ahx-Ub-VS probe labelling (fragment/DMSO); higher = less target engagement (more negative = stronger competition), active = hit call of the paper (q ≤ 0.05, log2 ratio ≤ -1)
Conditions in all cases: compound concentration: 200 uM; treatment time: 3 h
[1] = target: T1, USP42 (UniProt Q9H9J4)
T1 sequence (whole entry): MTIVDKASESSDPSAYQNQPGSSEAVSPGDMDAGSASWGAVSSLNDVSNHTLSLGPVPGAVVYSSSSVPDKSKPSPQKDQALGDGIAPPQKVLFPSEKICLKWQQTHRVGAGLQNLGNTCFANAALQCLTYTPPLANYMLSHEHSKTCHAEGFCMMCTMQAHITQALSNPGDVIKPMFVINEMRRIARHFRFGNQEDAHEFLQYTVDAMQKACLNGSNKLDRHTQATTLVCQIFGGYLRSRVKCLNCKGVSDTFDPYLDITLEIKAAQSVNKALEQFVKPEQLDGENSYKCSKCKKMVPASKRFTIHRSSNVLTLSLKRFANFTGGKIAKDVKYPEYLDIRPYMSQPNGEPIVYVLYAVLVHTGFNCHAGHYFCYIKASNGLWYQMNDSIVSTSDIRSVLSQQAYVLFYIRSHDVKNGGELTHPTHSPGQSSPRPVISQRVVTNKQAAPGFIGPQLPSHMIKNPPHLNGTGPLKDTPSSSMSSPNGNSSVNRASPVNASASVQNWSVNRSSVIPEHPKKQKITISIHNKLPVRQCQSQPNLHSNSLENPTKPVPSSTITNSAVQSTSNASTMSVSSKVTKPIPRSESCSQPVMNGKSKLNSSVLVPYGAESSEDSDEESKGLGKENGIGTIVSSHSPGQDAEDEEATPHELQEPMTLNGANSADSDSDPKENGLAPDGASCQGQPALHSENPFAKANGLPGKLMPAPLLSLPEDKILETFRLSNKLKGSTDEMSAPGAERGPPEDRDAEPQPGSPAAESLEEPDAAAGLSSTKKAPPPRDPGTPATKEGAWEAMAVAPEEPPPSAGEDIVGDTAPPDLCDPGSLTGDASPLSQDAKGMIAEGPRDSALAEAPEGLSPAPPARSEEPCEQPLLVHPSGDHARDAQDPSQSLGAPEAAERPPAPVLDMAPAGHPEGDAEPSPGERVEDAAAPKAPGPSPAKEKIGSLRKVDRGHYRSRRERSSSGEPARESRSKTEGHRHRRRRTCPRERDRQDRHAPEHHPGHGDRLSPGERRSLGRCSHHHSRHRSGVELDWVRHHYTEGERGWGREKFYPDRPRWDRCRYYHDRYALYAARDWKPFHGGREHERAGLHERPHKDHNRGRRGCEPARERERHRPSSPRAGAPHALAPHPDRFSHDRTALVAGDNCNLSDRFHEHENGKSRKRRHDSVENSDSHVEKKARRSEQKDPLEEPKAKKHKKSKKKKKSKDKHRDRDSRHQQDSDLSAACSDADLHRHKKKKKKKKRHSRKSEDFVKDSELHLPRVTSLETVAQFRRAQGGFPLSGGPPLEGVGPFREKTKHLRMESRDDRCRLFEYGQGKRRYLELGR
Method in brief: (§1)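 Global-median-normalised Spectronaut label-free quantities were compared by unpaired t-test, and values are average log2 ratios of fragment over vehicle. Only proteins with ≥2 unique peptides were used. HEK293T lysate (495 µg per sample) was treated in triplicate with fragment at 200 µM or vehicle for 3 h and then with Biotin-Ahx-Ub-VS at 0.5 µM final for 1 h. Labelled DUBs were then NeutrAvidin-enriched, digested with LysC and trypsin, and run by diaPASEF LC-MS/MS.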

[2] = target: USP46 (UniProt P62068)
USP46, sequence (P62068 whole entry): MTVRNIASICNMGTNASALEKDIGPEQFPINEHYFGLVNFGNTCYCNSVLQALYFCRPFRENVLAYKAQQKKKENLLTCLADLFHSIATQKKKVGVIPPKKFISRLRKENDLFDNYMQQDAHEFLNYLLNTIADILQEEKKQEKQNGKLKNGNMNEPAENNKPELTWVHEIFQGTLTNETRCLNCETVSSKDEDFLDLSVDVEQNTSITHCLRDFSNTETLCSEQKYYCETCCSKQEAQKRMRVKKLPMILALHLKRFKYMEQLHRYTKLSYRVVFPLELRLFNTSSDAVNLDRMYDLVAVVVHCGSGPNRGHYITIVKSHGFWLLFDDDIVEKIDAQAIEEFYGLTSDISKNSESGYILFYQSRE
Method in brief: as §1

[3] = target: T2, USP47 (UniProt Q96K76)
T2 sequence (whole entry): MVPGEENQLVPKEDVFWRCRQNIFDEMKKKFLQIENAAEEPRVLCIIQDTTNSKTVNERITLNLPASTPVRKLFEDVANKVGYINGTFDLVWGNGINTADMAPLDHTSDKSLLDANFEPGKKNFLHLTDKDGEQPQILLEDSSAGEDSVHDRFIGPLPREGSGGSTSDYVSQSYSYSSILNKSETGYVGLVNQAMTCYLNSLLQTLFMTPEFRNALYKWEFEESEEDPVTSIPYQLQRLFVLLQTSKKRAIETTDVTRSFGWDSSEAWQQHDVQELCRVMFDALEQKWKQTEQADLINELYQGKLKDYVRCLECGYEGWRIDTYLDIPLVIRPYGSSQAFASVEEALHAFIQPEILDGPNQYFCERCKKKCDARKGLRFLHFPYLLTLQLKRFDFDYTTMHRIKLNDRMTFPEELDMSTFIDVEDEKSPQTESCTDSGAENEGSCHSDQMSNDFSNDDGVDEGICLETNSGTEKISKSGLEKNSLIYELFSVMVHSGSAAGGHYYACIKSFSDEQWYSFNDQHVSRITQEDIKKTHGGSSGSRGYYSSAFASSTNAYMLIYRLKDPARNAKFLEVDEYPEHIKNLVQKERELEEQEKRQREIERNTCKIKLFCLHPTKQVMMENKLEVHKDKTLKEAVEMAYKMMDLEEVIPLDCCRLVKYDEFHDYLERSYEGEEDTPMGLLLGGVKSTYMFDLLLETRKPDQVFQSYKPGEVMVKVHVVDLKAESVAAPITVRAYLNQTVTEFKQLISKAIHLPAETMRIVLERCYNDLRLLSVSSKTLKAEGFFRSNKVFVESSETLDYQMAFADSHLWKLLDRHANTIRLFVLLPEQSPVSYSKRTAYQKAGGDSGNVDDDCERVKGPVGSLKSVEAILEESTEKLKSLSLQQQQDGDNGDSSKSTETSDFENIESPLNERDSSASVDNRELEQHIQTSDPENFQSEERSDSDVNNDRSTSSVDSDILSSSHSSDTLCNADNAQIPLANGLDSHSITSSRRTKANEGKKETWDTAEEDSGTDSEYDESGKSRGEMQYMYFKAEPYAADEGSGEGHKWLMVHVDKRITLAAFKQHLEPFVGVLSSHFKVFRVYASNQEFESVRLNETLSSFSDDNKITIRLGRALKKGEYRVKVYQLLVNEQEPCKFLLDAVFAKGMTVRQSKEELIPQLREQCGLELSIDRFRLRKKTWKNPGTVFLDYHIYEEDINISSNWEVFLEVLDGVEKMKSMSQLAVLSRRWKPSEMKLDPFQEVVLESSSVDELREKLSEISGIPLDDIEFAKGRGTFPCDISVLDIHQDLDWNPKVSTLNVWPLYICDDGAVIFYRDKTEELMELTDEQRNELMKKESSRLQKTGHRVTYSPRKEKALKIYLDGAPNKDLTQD
Method in brief: as §1

[4] = target: T3, USP48 (UniProt Q86UV5)
T3 sequence (whole entry): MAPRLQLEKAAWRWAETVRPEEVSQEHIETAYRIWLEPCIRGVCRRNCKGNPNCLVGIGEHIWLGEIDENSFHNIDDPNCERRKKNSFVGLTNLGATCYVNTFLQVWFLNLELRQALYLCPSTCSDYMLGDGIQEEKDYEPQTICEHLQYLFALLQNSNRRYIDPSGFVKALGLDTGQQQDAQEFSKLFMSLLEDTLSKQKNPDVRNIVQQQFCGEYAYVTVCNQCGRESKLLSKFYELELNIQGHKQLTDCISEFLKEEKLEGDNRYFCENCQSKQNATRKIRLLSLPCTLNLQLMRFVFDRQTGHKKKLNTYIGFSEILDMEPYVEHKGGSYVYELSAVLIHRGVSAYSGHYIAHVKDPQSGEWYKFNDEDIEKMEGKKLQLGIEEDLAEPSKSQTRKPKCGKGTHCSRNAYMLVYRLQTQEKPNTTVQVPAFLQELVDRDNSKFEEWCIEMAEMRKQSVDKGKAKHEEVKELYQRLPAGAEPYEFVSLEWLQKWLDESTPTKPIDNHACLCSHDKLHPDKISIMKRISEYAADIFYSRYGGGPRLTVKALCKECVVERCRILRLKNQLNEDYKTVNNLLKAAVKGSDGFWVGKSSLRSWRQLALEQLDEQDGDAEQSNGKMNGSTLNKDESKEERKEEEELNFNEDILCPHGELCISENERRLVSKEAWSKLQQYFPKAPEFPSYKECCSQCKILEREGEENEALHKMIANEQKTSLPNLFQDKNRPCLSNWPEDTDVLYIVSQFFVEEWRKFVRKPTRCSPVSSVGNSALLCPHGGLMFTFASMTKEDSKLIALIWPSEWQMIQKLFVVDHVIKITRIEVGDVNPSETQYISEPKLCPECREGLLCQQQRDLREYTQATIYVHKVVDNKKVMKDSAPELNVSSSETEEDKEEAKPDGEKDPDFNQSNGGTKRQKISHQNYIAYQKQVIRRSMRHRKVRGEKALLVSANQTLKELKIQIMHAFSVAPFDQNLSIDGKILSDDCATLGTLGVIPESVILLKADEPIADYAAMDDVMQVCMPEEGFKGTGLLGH
Method in brief: as §1

[5] = target: T4, USP5 (UniProt P45974)
T4 sequence (whole entry): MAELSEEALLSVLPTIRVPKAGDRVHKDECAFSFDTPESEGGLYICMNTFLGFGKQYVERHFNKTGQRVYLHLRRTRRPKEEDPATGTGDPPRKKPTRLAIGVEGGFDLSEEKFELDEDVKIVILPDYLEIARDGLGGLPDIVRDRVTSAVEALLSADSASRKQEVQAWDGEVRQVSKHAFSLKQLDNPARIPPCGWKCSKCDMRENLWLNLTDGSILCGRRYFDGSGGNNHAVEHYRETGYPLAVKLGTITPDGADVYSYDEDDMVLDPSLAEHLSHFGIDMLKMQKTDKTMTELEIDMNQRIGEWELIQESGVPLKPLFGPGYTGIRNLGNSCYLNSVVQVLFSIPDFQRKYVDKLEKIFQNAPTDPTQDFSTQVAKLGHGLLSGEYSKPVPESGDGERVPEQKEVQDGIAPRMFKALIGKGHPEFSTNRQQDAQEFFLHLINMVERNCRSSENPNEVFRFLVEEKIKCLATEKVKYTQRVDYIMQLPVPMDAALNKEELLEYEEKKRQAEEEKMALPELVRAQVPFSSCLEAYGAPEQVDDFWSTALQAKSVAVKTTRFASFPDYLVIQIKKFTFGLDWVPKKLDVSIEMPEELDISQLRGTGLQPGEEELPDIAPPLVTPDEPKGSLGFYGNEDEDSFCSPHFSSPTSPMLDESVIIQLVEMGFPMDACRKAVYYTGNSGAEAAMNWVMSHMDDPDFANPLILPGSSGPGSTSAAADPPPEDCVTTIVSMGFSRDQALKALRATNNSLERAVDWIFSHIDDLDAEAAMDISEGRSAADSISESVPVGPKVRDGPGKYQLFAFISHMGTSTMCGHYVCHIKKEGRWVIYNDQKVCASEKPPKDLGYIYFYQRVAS
Method in brief: as §1

[6] = target: USP54 (UniProt Q70EL1)
USP54, sequence (Q70EL1 whole entry): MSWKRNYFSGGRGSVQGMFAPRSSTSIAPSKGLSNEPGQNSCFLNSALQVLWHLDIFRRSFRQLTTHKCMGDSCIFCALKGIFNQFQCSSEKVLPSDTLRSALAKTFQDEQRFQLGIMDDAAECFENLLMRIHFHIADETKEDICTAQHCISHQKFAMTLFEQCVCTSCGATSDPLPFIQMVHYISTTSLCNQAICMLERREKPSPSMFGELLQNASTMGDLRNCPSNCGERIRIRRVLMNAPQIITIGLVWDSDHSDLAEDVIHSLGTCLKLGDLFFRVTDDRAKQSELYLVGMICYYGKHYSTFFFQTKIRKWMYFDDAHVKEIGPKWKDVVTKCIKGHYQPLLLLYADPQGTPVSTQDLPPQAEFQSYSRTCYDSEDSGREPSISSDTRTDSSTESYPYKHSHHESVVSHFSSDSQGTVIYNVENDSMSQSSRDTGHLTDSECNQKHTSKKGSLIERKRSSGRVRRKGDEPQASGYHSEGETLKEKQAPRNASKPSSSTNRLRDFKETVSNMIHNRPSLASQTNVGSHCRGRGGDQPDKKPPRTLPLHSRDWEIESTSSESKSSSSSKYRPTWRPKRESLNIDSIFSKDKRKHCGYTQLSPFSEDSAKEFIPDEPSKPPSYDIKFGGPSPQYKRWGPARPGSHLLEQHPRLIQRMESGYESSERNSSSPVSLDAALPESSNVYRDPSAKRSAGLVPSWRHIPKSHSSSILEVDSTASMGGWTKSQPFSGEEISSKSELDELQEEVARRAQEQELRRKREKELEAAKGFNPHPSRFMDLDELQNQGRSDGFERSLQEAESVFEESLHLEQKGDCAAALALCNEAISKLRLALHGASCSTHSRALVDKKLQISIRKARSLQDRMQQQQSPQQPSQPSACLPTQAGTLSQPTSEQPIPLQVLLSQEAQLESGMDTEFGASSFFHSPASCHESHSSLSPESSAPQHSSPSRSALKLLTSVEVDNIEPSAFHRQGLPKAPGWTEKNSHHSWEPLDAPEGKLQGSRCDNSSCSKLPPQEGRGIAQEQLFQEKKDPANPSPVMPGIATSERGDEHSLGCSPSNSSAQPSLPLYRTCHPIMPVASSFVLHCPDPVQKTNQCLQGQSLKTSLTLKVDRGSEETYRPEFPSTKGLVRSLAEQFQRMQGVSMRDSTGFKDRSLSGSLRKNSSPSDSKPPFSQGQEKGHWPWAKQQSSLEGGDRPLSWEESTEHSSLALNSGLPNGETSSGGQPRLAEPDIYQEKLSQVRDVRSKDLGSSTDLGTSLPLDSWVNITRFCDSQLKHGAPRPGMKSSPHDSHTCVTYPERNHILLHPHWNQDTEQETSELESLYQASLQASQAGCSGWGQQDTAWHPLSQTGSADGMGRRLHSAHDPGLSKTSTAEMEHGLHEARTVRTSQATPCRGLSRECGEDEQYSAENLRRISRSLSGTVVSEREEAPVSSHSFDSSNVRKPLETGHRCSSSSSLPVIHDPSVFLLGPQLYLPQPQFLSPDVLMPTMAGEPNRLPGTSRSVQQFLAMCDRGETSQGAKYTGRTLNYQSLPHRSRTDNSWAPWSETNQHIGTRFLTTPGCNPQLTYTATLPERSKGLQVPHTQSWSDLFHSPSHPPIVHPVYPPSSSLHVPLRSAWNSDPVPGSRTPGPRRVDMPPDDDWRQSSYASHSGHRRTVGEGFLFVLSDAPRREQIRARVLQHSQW
Method in brief: as §1

[7] = target: USP7 (UniProt Q93009)
Method in brief: as §1

[8] = target: T5, USP8 (UniProt P40818)
T5 sequence (whole entry): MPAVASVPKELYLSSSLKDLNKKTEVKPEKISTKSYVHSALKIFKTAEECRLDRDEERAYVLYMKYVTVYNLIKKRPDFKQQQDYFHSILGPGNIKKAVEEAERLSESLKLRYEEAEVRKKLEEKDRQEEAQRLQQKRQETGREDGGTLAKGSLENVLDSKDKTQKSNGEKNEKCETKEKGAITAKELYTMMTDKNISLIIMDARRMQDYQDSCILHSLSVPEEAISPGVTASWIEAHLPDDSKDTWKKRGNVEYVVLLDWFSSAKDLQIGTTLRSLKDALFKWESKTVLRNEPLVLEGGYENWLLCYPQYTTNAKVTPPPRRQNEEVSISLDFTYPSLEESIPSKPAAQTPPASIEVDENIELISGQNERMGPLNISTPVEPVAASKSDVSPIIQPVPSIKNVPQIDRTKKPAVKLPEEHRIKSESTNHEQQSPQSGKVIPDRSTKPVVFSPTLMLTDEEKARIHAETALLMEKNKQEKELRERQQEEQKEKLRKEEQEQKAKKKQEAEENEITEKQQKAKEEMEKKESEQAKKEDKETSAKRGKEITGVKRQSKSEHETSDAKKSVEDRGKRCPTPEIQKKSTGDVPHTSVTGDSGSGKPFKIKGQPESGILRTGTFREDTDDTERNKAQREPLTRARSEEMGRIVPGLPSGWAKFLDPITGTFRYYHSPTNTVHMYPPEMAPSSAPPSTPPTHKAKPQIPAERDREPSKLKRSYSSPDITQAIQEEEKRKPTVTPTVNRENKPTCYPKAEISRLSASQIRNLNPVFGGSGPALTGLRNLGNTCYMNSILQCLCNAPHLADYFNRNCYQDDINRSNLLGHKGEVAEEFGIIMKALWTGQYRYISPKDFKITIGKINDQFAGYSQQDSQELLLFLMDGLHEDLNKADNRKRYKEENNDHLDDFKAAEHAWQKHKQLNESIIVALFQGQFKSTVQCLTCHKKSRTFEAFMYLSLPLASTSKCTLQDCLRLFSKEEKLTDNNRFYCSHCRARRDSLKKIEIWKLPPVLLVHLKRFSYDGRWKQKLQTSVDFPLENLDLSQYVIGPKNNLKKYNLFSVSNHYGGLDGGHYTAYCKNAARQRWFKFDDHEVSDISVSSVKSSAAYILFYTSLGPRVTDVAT
Method in brief: as §1

[9] = target: USP9X (UniProt Q93008)
USP9X, sequence (Q93008 whole entry): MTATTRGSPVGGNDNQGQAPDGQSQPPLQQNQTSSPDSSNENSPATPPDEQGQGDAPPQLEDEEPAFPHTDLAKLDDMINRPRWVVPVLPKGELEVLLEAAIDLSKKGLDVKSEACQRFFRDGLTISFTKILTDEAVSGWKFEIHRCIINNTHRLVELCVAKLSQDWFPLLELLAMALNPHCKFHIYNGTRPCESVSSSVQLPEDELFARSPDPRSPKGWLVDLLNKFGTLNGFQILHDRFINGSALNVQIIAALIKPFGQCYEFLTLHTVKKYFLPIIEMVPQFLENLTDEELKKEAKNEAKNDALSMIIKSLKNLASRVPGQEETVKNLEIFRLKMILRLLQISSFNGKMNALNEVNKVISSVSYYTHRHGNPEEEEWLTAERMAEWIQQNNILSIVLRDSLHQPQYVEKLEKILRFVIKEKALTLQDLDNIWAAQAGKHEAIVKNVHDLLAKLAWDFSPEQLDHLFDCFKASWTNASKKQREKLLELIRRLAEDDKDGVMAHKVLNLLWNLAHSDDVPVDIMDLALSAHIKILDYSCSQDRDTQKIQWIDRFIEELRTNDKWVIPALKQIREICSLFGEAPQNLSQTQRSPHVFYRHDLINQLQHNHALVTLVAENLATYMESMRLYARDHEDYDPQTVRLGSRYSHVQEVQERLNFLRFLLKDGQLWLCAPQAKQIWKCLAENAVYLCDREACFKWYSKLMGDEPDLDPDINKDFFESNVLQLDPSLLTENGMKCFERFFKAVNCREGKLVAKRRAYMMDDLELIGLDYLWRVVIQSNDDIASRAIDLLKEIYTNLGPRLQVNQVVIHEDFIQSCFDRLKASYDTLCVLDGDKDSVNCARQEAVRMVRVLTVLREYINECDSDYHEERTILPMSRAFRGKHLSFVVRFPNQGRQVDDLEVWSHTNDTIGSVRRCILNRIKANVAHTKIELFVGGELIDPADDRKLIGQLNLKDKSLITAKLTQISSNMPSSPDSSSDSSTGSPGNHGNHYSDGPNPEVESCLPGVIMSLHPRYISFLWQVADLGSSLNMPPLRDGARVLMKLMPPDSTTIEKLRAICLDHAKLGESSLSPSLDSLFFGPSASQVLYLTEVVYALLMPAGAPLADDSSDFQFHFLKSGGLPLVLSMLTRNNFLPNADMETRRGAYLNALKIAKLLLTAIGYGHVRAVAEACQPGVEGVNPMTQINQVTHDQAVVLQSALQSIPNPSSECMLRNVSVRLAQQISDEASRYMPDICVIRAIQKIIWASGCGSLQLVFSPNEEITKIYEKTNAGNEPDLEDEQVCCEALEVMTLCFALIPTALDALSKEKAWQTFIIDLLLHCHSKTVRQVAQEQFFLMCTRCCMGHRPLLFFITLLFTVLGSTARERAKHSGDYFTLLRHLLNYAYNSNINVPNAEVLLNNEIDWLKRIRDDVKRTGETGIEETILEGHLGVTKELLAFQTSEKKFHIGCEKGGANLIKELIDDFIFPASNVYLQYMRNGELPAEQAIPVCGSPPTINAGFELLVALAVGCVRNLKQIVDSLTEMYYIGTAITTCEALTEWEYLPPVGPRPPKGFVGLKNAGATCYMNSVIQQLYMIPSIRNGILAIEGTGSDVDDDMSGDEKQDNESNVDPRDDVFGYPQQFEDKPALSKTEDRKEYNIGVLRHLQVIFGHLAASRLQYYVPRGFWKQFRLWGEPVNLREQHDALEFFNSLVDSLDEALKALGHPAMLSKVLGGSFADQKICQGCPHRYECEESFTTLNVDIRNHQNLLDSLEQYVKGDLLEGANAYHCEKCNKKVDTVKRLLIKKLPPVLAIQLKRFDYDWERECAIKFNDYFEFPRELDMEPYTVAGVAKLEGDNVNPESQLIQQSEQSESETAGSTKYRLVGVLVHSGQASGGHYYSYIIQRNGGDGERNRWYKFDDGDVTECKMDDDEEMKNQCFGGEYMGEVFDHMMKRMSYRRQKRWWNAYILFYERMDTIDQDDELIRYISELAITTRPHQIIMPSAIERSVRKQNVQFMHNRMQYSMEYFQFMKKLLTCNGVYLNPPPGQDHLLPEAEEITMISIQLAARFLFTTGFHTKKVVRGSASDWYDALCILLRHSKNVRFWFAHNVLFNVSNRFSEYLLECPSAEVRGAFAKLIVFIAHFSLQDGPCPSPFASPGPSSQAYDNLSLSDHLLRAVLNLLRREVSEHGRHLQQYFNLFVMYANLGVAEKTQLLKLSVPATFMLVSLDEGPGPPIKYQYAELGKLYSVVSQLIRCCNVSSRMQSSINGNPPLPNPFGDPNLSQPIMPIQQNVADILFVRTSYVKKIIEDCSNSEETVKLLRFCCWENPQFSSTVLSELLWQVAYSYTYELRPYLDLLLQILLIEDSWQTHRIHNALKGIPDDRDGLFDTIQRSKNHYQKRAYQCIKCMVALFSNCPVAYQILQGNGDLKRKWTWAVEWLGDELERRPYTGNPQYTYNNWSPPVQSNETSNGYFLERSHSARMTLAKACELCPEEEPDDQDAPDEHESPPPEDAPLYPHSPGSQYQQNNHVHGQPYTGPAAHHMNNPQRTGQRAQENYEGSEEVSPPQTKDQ
Method in brief: as §1

[10] = target: UniProt O00487
UniProt O00487, sequence (O00487 whole entry): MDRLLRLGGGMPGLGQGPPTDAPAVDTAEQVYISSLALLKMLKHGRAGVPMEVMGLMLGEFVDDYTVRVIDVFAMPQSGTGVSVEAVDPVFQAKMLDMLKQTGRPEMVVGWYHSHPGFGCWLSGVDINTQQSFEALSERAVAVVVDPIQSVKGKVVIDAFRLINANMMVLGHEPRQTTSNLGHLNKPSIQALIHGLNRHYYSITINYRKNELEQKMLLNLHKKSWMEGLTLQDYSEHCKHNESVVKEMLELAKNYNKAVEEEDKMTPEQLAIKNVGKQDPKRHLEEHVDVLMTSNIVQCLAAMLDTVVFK
Method in brief: as §1

Measured: log2 ratio of Biotin-Ahx-Ub-VS probe labelling

O=C(CCl)N1CCCCCC1c1ncon1 (stereo not given)
inactive: [1] -0.342 | [2] 0.113 | [3] -0.552 | [4] -0.467 | [5] 0.214 | [6] 0.731 | [7] -0.491 | [8] -0.0227 | [9] -0.226 | [10] -0.0641
